Source: PubChem BioAssay
HT1080 IDH1KD tx – qHTS for induction of synthetic lethality in tumor cells producing 2HG: qHTS for the HT-1080-IDH1KD cell line. HT-1080 IDH1 knockdown viability, ATP luminescence, 48 h. Potency, µM (series often up to 46.1 µM), actives largely listed as cytotoxic. hit rate 2% among 360,000. AID 686971, 2013
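After a 2 h attachment period, IDH1KD HT-1080 cells took pin-transferred compound for 48 h at 37 °C; ATP-based luminescence after 10 min room-temperature reagent incubation reported viability.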
KB-3-1 cytotox – qHTS assay for MDR1-selective chemotherapeutics: Primary screen using the parental adenocarcinoma cell KB-3-1 | KB-3-1 viability, CellTiter-Glo ATP luminescence, 72 h | Potency, µM (series often up to 46.1 µM), most hits filed as cytotoxic | AID 1347075, 2019 | hit rate 1.4% among 400,000; also: nearly all actives have a fitted effect of over 60% in size
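Viability of parental KB-3-1 cells, measured by CellTiter-Glo luminescence, followed a 72 h incubation at 37 °C with pinned compounds in phenol-red-free DMEM containing 10% FBS.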
KB-V1 MDR tox – qHTS assay for MDR1-selective chemotherapeutics: Primary screen using the drug-selected MDR subline cells KB-V1; AID 1347076, 2019; hit rate 3.4% among 400,000; KB-V1 MDR cells viability, CellTiter-Glo, 72 h; Potency, µM (titrated, usually from 46.1 µM), usual class: cytotoxic; also: nearly all actives have a fitted effect of over 60% in size
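Drug-selected KB-V1 cells, grown in DMEM lacking phenol red with 10% FBS, receive compound titrations; after three days at 37 degrees C, surviving cell ATP is quantified by CellTiter-Glo luminescence and responses normalized and curve-fitted.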
HT1080NT lethal – qHTS for induction of synthetic lethality in tumor cells producing 2HG: qHTS for the HT-1080-NT fibrosarcoma cell line; Potency, µM (highest dose often 46.1 µM), most hits filed as cytotoxic; hit rate 1.6% among 360,000; AID 686970, 2013; HT-1080-NT fibrosarcoma viability, CellTiter-Glo ATP luminescence, 48 h;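 also: NT is the 2HG producing partner of a matched IDH1 knockdown line; nearly all actives have a fitted effect of over 55% in size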
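HT-1080-NT fibrosarcoma cells (2HG-overproducing), 750 cells/well in RPMI with 5% FBS, dosed after 2 h and incubated 48 h at 37C. CellTiter-Glo luminescence normalized to DMSO and no-cell wells; concentration-response curves fitted and classed.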
Of the large screens only hits and unclear results are named; the others gave an inactive call. Hits are enriched below; roughly 5.7% of the tested compounds scored in any of these assays. Calls follow the shape of the dose curve; as a rule, active = well fitted curve in the direction sought with a large enough effect; inconclusive = small, poorly fitted or top-dose-only effect, or another doubt; inactive = no such curve, though single readings can be large; an effect the other way counts as inactive or inconclusive.

CCOc1ccc(/C=C/C2=NNC(=O)CC2)cc1	KB-V1 MDR tox 1.84µM
CSc1ccc(CCNC(=O)c2csc3c2CCCCC3)cc1	none (no result: HT1080 IDH1KD tx, HT1080NT lethal)
O=C1N/C(=N\N=C\c2cccs2)SC1Cc1cccc(Cl)c1Cl (configuration not stated)	HT1080 IDH1KD tx 6.51µM, KB-3-1 cytotox 5.17µM, KB-V1 MDR tox inconclusive, HT1080NT lethal 4.61µM
CC(=NCCc1c(C)[nH]c2ccc(C)cc12)C1=C(O)CC(c2ccccc2)CC1=O (configuration not stated)	HT1080 IDH1KD tx 8.2µM, KB-3-1 cytotox 5.8µM, KB-V1 MDR tox 5.8µM
CN(C)CCCNC(=O)/C(=C/c1ccc(-c2ccc([N+](=O)[O-])cc2)o1)NC(=O)c1ccccc1	none
CCOc1ccc(CCNC(=O)c2cc3c(=O)n(C)c4ccccc4c3n2C)cc1OCC	KB-3-1 cytotox inconclusive (no result: HT1080 IDH1KD tx, HT1080NT lethal)
O=C(c1ccc2c(c1)CCN2S(=O)(=O)c1ccc(Cl)cc1)N1CCN(c2ccccc2)CC1	none (no result: HT1080 IDH1KD tx, HT1080NT lethal)
COc1ccc(/C=N/NC(=O)CCn2cnc(-c3ccccc3)c2-c2ccccc2)cc1OC	HT1080 IDH1KD tx 8.2µM, KB-3-1 cytotox 6.51µM, KB-V1 MDR tox inconclusive, HT1080NT lethal 9.2µM
Cc1ccc2cc3cc(C(=O)NCc4ccco4)oc3nc2c1	KB-3-1 cytotox 3.5µM (no result: HT1080 IDH1KD tx, HT1080NT lethal)
COC(=O)N/N=C/c1c(C)c(C(=O)c2ccc(F)cc2)n2ccccc12	HT1080 IDH1KD tx inconclusive, KB-V1 MDR tox 23.1µM
COc1ccc(S(=O)(=O)N2CCSC2c2ccccc2)cc1 (configuration not stated)	KB-3-1 cytotox inconclusive, KB-V1 MDR tox 23µM
CCCCC(=NCCc1c(C)[nH]c2ccccc12)C1=C(O)CC(c2ccccc2)CC1=O (configuration not stated)	HT1080 IDH1KD tx 9.2µM, KB-3-1 cytotox 13µM, KB-V1 MDR tox 9.2µM, HT1080NT lethal inconclusive
COc1ccc2[nH]c(=O)c(CN(CCc3ccccc3)Cc3nnnn3CC3CCCO3)cc2c1 (configuration not stated)	HT1080NT lethal inconclusive
CCOC(=O)CSc1nc2ccsc2c(=O)n1C1CCN(C(=O)OCC)CC1	KB-V1 MDR tox 16µM
CCOC(=O)C1CCCN(c2nc(C)nc3c2oc2ccccc23)C1 (configuration not stated)	HT1080 IDH1KD tx inconclusive, KB-V1 MDR tox 8.2µM, HT1080NT lethal inconclusive
CCOC(=O)c1ccc(Oc2nc(C)nc3c2oc2ccccc23)cc1	KB-V1 MDR tox inconclusive (no result: HT1080 IDH1KD tx, HT1080NT lethal)
CCn1c(SCc2nc(-c3ccc(OC)c(OC)c3)no2)nnc1-c1cccs1	KB-V1 MDR tox 9.2µM
Cc1sc2ncnc(NC3CCN(Cc4ccccc4)CC3)c2c1C	HT1080 IDH1KD tx inconclusive, KB-3-1 cytotox inconclusive, KB-V1 MDR tox 1.64µM, HT1080NT lethal inconclusive
COc1ccc2cc3cc(C(=O)NCCc4ccccc4)sc3nc2c1Cl	none (no result: HT1080 IDH1KD tx, HT1080NT lethal)
Clc1ccc(SCc2nc3ccccc3[nH]2)cc1	KB-V1 MDR tox 23.1µM
CCCCCCN1C=CC(=C/C=C(\C#N)C(=O)OCC)C=C1	KB-V1 MDR tox 8.2µM
O=C(NCCc1ccc(Cl)cc1)C(=O)NCC(c1ccco1)S(=O)(=O)c1ccc(Cl)cc1 (configuration not stated)	KB-3-1 cytotox inconclusive (no result: HT1080 IDH1KD tx, HT1080NT lethal)
CCn1c2ccccc2c2cc(NC(=O)c3cc(C)on3)ccc21	HT1080 IDH1KD tx 23.1µM, KB-V1 MDR tox inconclusive, HT1080NT lethal inconclusive
Cc1ccc(NC(=O)/C=C/c2cccs2)c([N+](=O)[O-])c1	KB-3-1 cytotox inconclusive, KB-V1 MDR tox 5.8µM, HT1080NT lethal inconclusive
CCn1c(C)cs/c1=N\S(=O)(=O)c1ccccc1	none
Cc1ccc2[nH]c(=O)c(CN(Cc3cccs3)C(=S)NCc3ccco3)cc2c1	KB-V1 MDR tox 18µM
CCOc1ccc(CN(C)CC(O)COC(c2ccc(OC)cc2)c2ccc(OC)cc2)cc1 (configuration not stated)	HT1080 IDH1KD tx inconclusive, KB-3-1 cytotox inconclusive, KB-V1 MDR tox inconclusive, HT1080NT lethal 16µM
COc1ccc(NC(=O)c2cccc(N3CCCS3(=O)=O)c2)cc1OC	none (no result: HT1080 IDH1KD tx, HT1080NT lethal)
NS(=O)(=O)c1ccc(NC(=O)c2cc(-c3cc(Cl)ccc3O)n[nH]2)cc1	HT1080 IDH1KD tx 18µM, HT1080NT lethal inconclusive
Cc1ccc(Cn2cc(/C=C(/C#N)C(=O)Nc3cccc(Cl)c3)c3ccccc32)cc1	KB-V1 MDR tox inconclusive (no result: HT1080 IDH1KD tx, HT1080NT lethal)
C/C(Cn1nnc([N+](=O)[O-])n1)=N\NC(=O)c1ccc(O)cc1O	HT1080 IDH1KD tx 18.4µM, HT1080NT lethal 23.1µM
O=C1c2cccc3c([N+](=O)[O-])ccc(c23)C(=O)N1c1nccs1	HT1080 IDH1KD tx 2.2µM, KB-3-1 cytotox inconclusive, KB-V1 MDR tox inconclusive, HT1080NT lethal 8.9µM
Cc1ccc(C(=O)N/C(=C\c2ccc(-c3ccccc3[N+](=O)[O-])o2)C(=O)NCCCN(C)C)cc1	none
O=c1c2ccccc2n(Cc2c(F)cccc2Cl)c(=O)n1CCc1ccccc1	none (no result: HT1080 IDH1KD tx, HT1080NT lethal)
COC(=O)c1c(C)[nH]c(C(=O)/C=C/c2ccccc2)c1C	HT1080 IDH1KD tx inconclusive, KB-V1 MDR tox 11.6µM
Cc1c(C(=O)Nc2cccc(-c3nc4ccccc4s3)c2)oc2ccccc12	none (no result: HT1080 IDH1KD tx, HT1080NT lethal)
O=C(CNC(=O)C1CCCCC1)OCC(=O)c1ccc2c(c1)CCC2	KB-3-1 cytotox inconclusive (no result: HT1080 IDH1KD tx, HT1080NT lethal)
CCc1ccc(OCC(=O)N2CCc3ccccc32)cc1	none
Cc1ccc(C(=O)C2CCN(CC(=O)Nc3ccc4c(c3)OCCO4)CC2)cc1	KB-V1 MDR tox 12µM
COC1=C(Br)C(=O)c2ncccc2C1=O	HT1080 IDH1KD tx 8.2µM, KB-3-1 cytotox inconclusive, KB-V1 MDR tox inconclusive
COc1ccc(C(=O)N/N=C/C(Br)=C/c2ccccc2)cc1	KB-V1 MDR tox inconclusive
Cc1ccc(NC(=O)c2cc3ccccn3n2)cc1F	none (no result: HT1080 IDH1KD tx, HT1080NT lethal)
CC(C)CCNC(=O)CCCOc1cc(=O)n(C)c2ccccc12	KB-V1 MDR tox 13µM
CC(=O)Nc1ccc(OCC(=O)NCc2ccccc2)cc1	none
Cc1ccc(OCc2nnc(SCc3cc(=O)[nH]c4ccccc34)n2-c2ccccc2)cc1	HT1080 IDH1KD tx inconclusive, HT1080NT lethal 16.4µM
COc1ccc(-c2[nH]nc3nc(N4CCN(C(=O)c5ccoc5)CC4)cc(C(F)(F)F)c23)cc1	HT1080 IDH1KD tx inconclusive, KB-3-1 cytotox inconclusive, KB-V1 MDR tox 6.5µM, HT1080NT lethal inconclusive
O=C(O)c1ccc(N/N=C/c2ccc(-c3cccc(Cl)c3)o2)cc1	HT1080 IDH1KD tx 16µM, KB-3-1 cytotox inconclusive, HT1080NT lethal 10µM
Cc1cccc(Oc2cc(NC(=O)c3ccccc3)cc([N+](=O)[O-])c2)c1	HT1080 IDH1KD tx inconclusive, KB-V1 MDR tox inconclusive, HT1080NT lethal inconclusive
COc1ccc(C)cc1NC(=O)Cn1c(=O)n(Cc2nc(C)no2)c(=O)c2ccccc21	none (no result: HT1080 IDH1KD tx, HT1080NT lethal)
C=CCn1c(SCc2ccc(C(=O)Nc3nccs3)cc2)nnc1-c1ccc(C)c(Cl)c1	HT1080 IDH1KD tx inconclusive, KB-3-1 cytotox inconclusive, KB-V1 MDR tox 5.17µM
